This is an account of results in PubChem BioAssay (NCATS).

The target of test [1] is DNA repair nuclease/redox regulator APEX1 (Homo sapiens) (UniProt P27695). Briefly: qHTS Validation Assay for Inhibitors of the Human Apurinic/apyrimidinic Endonuclease 1 (APE1) (AID 1705;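 note: TAMRA fluorescence gain over two minutes as APE1 cuts a quenched THF abasic duplex; series mostly up to about 57 µM; % is set by controls: 0 for no effect and ±100 for the full control effect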). Put shortly: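 Fluorogenic double-stranded THF abasic-site substrate (5'-TAMRA/3'-BHQ-2), 50 nM final. Enzyme preincubated with compound 15 min at room temperature, then substrate added. Kinetic fluorescence (ex 525/em 598 nm) read three times at 60 s intervals; activity taken as third-minus-first read difference.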
Sequence of DNA repair nuclease/redox regulator APEX1 (Homo sapiens) (P27695 whole entry, looked up): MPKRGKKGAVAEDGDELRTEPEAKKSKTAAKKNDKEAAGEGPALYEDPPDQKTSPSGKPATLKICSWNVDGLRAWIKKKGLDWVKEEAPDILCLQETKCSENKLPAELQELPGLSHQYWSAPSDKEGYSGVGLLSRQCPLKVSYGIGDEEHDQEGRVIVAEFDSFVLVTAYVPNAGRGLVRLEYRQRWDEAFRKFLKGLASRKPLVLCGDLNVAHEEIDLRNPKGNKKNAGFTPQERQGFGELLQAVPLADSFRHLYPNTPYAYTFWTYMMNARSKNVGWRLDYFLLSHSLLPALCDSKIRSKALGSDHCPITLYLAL
(In general: Quantitative high-throughput screening tests each substance at several concentrations.)

Test [2] can be described thus: Counterscreen for APE1 Inhibitors: Fluorescent Dye Displacement Validation Assay (AID 1707).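 Note: plate controls were ThO with dsDNA and no compound for no effect and ThO without dsDNA for full effect.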 Put shortly: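 Reaction mixture of 250 nM Thiazole Orange and 50 nM double-stranded abasic-site DNA was dispensed, compounds were pin-transferred, and fluorescence was read at endpoint (480 nm ex, 540 nm em). Reduced fluorescence indicated dye displacement by DNA binding.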

Test [3] has as its target Endonuclease 4 (Escherichia coli (strain K12)) (UniProt P0A6C1). Briefly: Counterscreen for APE1 Inhibitors: qHTS Validation Assay for Inhibitors of Endonuclease IV (AID 1708). Note: % is set by controls: 0 for no effect and ±100 for the full control effect. Put shortly: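 Conditions: 2 nM enzyme, 50 nM TAMRA/BHQ-2 substrate, pH 7.5 Tris buffer with 2 mM MgCl2, RT. Compound preincubation 15 min; readout three fluorescence reads 60 s apart, third-minus-first.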

The nature of test [4]: qHTS for differential inhibitors of proliferation of Plasmodium falciparum line GB4 (AID 1816).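 For activity change, negative = inhibition: 0% = vehicle DMSO and -100% = reference inhibitor.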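 Note: parasite growth measured after 72 h incubation.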 Note: potency is the fitted concentration of half-maximal effect. The conditions noted are these: Potency: Plasmodium falciparum GB4 proliferation inhibition.
Test [5] can be described thus: qHTS for differential inhibitors of proliferation of Plasmodium falciparum line 3D7 (AID 1876). Note: potency is the fitted concentration of half-maximal effect.
Test [6] can be described thus: qHTS for differential inhibitors of proliferation of Plasmodium falciparum line D10 (AID 1877).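 For activity change, negative = inhibition: plate controls were vehicle wells for no effect and reference inhibitor wells for full effect.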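 Note: parasites grown with compound for 72 h before DNA staining.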 Note: potency is the fitted concentration of half-maximal effect.
The nature of test [7]: qHTS for differential inhibitors of proliferation of Plasmodium falciparum line Dd2 (AID 1882).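 Note: series mostly up to about 29 µM; plate controls were DMSO vehicle for no effect and 0.29 µM artemisinin for full effect; nearly all actives have a fitted effect of over 65% in size.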 The conditions noted are these: Potency: Plasmodium falciparum Dd2 proliferation inhibition. The method, boiled down:
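SYBR Green DNA fluorescence (ex 485, em 535 nm) after overnight lysis quantifies parasite growth; compound exposure lasted 72 h at 37 C on infected red cells at 2.5% hematocrit, 0.3% parasitemia (final). Artemisinin 0.29 uM and vehicle wells define normalization.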

A short description of test [8]: qHTS for differential inhibitors of proliferation of Plasmodium falciparum line HB3 (AID 1886).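 For activity change, negative = inhibition: plate controls were vehicle for no effect and reference inhibitor for full effect.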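 Note: parasites grown with compound for 72 h before SYBR Green readout.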 Note: potency is the fitted concentration of half-maximal effect. The conditions noted are these: Potency: Plasmodium falciparum HB3 proliferation inhibition.
The target in test [9] is Ferritin light chain (Equus caballus) (UniProt P02791). Briefly: qHTS Validation Assay for Identification of Novel General Anesthetics (AID 2323). Note: series mostly up to about 77 µM; % is set by controls: 0 for no effect and ±100 for the full control effect. Put shortly: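 Horse-spleen apoferritin (10 uM) in PBS with 50% saturated 1-aminoanthracene; compounds pin-transferred, 10 min at room temperature. Fluorescence read at 380/535 nm, normalized to free 1-AMA and 1-AMA/apoferritin values; four-parameter Hill fit.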
Sequence of Ferritin light chain (Equus caballus) (P02791 2-175 limits assumed): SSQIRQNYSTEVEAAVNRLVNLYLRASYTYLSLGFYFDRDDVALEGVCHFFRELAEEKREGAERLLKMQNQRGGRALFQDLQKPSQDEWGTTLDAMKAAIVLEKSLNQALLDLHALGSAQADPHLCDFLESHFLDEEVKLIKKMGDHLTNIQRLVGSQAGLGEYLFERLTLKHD

For test [10], the target named is ATP-dependent DNA helicase Q1 (Homo sapiens) (UniProt P46063). Kind of test: qHTS Validation Assay for Inhibitors of RecQ-Like Dna Helicase 1 (RECQ1) (AID 2353).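 Note: plate controls were DMSO vehicle for no effect and enzyme-free control for full effect.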 The method, boiled down: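 RECQ1T1 50 nM; forked duplex (20 bp + 30-nt ss tails) 200 nM, ATP 2 mM final; pH 8.0, 2 mM MgCl2, 2.5 ug/ml poly(dI-dC); 15 min compound preincubation; discontinuous kinetic read over 2 h at RT.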
Sequence of ATP-dependent DNA helicase Q1 (Homo sapiens) (P46063 whole entry, looked up): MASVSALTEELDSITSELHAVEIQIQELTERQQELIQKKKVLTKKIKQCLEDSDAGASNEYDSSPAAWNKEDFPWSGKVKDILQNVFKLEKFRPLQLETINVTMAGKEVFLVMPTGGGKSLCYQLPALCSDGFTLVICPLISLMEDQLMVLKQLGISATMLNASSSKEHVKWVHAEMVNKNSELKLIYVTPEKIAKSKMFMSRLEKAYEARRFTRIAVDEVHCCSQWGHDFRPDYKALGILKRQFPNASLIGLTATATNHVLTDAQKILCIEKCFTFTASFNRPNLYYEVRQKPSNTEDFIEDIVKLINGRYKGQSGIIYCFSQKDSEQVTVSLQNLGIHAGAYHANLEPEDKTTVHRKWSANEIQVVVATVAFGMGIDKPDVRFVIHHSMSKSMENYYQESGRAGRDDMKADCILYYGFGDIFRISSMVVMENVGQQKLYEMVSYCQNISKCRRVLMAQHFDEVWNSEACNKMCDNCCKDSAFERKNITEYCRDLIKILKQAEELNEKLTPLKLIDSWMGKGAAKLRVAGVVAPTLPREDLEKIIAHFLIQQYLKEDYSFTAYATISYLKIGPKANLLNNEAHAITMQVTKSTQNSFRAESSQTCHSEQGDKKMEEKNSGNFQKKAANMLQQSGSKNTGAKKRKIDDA

Test [11] can be described thus: Quantitative high throughput screen for delayed death inhibitors of the malarial parasite plastid, 96 hour incubation (AID 488745). Note: series mostly up to about 29 µM; % is set by controls: 0 for no effect and ±100 for the full control effect; nearly all actives have a fitted effect of over 70% in size. Put shortly: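 Decreased firefly luciferase luminescence indicates inhibited growth of reporter-integrated P. falciparum after two generations (96 h, 37 C, 5% CO2). Infected erythrocytes at 0.1% parasitemia, 2% hematocrit, in Albumax-supplemented RPMI 1640.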

The nature of test [12]: Quantitative high throughput screen for delayed death inhibitors of the malarial parasite plastid, 48 hour incubation (AID 488752). For activity change, negative = inhibition: % is set by controls: 0 for no effect and ±100 for the full control effect. Note: nearly all actives have a fitted effect of over 65% in size. Note: potency is the fitted concentration of half-maximal effect. The method, boiled down: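 One-generation (48 h) growth assay: a decrease in luciferase signal from an integrated reporter in P. falciparum-infected red cells (0.1% parasitemia, 2% hematocrit) after compound exposure at 37 C indicates parasite inhibition.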

Test [13] concerns the target M-phase phosphoprotein 8 (Homo sapiens) (UniProt Q99549). Briefly: qHTS Validation Assay for Inhibitors for MPP8 Chromodomain Interactions with Methylated Histone Tails (AID 488949). Note: top concentration of the series differs between compounds; % is set by controls: 0 for no effect and ±100 for the full control effect; nearly all actives have a fitted effect of over 55% in size. The method, boiled down:
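MPP8 (50 nM) was pre-bound to 50 nM biotinylated H3(1-18)K9me3 peptide in PBS pH 7.4 with 0.01% Tween-20. Compounds were then added for 30 min at room temperature, and complex disruption was read by AlphaScreen with streptavidin donor and nickel-chelate acceptor beads.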

In test [14] the target is Thyrotropin receptor (Homo sapiens) (UniProt P16473). Briefly: qHTS Assay for Antagonists of the Thyroid Stimulating Hormone Receptor (AID 488980). Note: series mostly up to about 58 µM; 0% is about no effect. Put shortly: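 TSHR-transfected HEK293 cells (2000/well) in HEPES-buffered HBSS with 70 uM RO 20-1724 were stimulated with 4 nM TSH (EC80, final) in the presence of compound. cAMP was measured by HTRF competition after lysis and 30 min at RT.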
Sequence of Thyrotropin receptor (Homo sapiens) (P16473 whole entry, looked up): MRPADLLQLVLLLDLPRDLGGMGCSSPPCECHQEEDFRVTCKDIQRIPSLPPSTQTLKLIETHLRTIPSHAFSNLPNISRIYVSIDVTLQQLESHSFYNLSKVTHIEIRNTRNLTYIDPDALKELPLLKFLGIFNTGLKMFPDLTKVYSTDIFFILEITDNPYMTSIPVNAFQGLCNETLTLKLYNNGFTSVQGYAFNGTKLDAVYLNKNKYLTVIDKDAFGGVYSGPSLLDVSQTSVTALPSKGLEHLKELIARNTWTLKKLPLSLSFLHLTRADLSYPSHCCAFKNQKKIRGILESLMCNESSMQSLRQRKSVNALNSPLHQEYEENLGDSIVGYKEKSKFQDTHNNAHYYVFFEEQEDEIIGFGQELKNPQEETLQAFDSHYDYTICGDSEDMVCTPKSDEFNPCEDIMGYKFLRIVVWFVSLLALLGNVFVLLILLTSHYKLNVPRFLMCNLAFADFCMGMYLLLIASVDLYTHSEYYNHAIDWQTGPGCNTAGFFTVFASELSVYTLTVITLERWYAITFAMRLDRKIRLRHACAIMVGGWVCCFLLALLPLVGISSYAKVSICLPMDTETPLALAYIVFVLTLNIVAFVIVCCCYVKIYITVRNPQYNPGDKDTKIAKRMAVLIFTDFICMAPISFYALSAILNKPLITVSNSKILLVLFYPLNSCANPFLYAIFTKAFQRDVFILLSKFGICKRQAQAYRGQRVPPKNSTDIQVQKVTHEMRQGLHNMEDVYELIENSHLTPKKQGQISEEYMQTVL

Test [15] addresses Thyrotropin-releasing hormone receptor (Homo sapiens) (UniProt P34981). Kind of test: qHTS for Small Molecule Agonists and Allosteric Enhancers of Human TRH Receptor: Validation Screen for Agonists (AID 493127;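 active = calcium activation more than 3 SD above the typical response in the agonist read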;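 note: intracellular calcium rise by fluo-8 fluorescence before TRH EC20 addition; 0% is about no effect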). The conditions noted are these: TRH receptor agonist cell assay; at 2 µM; active compounds read high. Put shortly: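 Compound-evoked intracellular calcium release in fluo-8-loaded TRHR cells, read kinetically on FDSS (Ex 480/Em 530, 1 s/cycle) after 23 nL pintool transfer. Agonist phase preceded 10 nM TRH EC20 addition.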

The target in test [16] is Galactokinase (Homo sapiens) (UniProt P51570). Briefly: qHTS Validation Assay for Inhibitors of Human Galactokinase (GALK) (AID 493189). Note: 0% is about no effect. The method, boiled down:
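GALK (5 nM) with 35 uM ATP and 100 uM galactose in HEPES pH 8.0 with MgCl2, NaCl, DTT and BSA. Reaction ran 1 h at room temperature. Residual ATP read by Kinase-Glo Plus luminescence.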

The nature of test [17]: Validation screen for small molecules that induce DNA re-replication in SW480 colon adenocarcinoma cells (AID 504364). Note: 0% is about no effect. The method, boiled down: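 Image-based DNA content read-out: Hoechst stain 40 min, total nuclear fluorescence intensity (ex 405 nm, em 500-530 nm) after 48 h compound exposure of 250 SW480 cells/well at 37 C, 5% CO2, versus DMSO vehicle.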
The target in test [18] is Rap guanine nucleotide exchange factor 3 (Homo sapiens) (UniProt O95398). Kind of test: Counterscreen qHTS for antagonist of cAMP-regulated guanine nucleotide exchange factor 3 (EPAC1) (AID 1645888).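 Note: fluorescence loss as bound BODIPY-GDP is released from Rap1B; % of control where 0% means no effect.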 The method, boiled down: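 Rap1B–BODIPY-GDP (250 nM) with 50 uM GDP; compounds pin-transferred to 9.74 nM–152 uM final (activator) or from 7.32 nM upwards (inhibitor). Fluorescence Ex/Em 480/540 nm read at 5 and 30 min, then after adding cAMP or buffer, at room temperature.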
On the technique in general: A counterscreen serves to expose hits that act by an unwanted route or on another target.

Test [19] can be described thus: qHTS for differential inhibitors of proliferation of Plasmodium falciparum line 7G8 (AID 1815).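 Note: potency is the fitted concentration of half-maximal effect; parasite growth measured after three days of incubation.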
A short description of test [20]: qHTS for differential inhibitors of proliferation of Plasmodium falciparum line W2 (AID 1883).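 Note: potency is the fitted concentration of half-maximal effect; parasites grown with compound for 72 h before lysis and staining.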 The conditions noted are these: Potency: Plasmodium falciparum W2 proliferation inhibition.
In test [21] the target is Transient receptor potential cation channel subfamily V member 1 (Homo sapiens) (UniProt Q8NER1). Briefly: HTS Assay for Compounds that Act as Enhancers of the Vanilloid Receptor 1 (AID 488979). Note: 0% is about no effect. Put shortly:
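TRPV1 cells loaded with Fluo-8 calcium dye; compound added and Ca2+ signal (ex 480/em 520 nm) followed 3 min, then capsaicin at EC20 added and read 2 more min to detect enhancement.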

The structures appear in SMILES notation. Values without a mark were called inactive. Inconclusive results are not listed. Activity calls are given as the source filed them. Unless noted, calls come from the whole dose curve; as a rule, active = well fitted curve in the direction sought with a large enough effect; inconclusive = small, poorly fitted or top-dose-only effect, or another doubt; inactive = no such curve, though single readings can be large; an effect the other way counts as inactive or inconclusive.

Sequence of Galactokinase (Homo sapiens) (P51570 whole entry, looked up): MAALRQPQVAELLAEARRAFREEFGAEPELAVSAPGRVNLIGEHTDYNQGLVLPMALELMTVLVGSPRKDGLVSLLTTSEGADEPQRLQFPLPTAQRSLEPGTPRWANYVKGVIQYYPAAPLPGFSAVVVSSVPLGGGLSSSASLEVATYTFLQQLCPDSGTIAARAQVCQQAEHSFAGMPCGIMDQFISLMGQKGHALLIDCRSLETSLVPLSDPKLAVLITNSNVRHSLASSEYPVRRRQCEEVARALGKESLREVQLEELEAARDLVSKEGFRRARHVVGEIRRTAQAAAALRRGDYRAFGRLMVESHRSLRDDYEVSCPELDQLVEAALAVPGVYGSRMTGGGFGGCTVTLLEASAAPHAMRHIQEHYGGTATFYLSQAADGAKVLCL
Sequence of M-phase phosphoprotein 8 (Homo sapiens) (Q99549 whole entry, looked up): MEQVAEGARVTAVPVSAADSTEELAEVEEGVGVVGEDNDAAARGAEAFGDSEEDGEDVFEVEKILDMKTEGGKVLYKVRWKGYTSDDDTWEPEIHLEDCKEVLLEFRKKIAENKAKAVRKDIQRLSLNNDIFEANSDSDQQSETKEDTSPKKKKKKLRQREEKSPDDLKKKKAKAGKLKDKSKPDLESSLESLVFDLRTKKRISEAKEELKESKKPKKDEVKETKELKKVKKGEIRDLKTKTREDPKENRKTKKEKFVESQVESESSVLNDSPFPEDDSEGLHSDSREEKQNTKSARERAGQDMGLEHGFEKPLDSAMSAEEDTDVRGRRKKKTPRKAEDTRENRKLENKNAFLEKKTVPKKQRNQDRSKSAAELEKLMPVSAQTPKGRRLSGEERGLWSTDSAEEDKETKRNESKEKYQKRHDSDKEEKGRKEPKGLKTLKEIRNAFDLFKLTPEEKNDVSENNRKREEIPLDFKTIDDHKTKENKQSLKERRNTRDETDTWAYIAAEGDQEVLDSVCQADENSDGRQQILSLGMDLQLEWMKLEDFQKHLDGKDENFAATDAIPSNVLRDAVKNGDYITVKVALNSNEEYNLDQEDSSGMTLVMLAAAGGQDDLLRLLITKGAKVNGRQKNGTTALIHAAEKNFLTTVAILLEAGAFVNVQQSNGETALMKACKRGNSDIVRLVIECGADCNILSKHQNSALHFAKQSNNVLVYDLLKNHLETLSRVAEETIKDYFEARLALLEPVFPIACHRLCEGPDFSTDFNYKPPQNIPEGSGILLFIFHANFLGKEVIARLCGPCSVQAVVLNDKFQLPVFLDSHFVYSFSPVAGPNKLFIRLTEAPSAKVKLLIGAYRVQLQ
Sequence of Transient receptor potential cation channel subfamily V member 1 (Homo sapiens) (Q8NER1 whole entry, looked up): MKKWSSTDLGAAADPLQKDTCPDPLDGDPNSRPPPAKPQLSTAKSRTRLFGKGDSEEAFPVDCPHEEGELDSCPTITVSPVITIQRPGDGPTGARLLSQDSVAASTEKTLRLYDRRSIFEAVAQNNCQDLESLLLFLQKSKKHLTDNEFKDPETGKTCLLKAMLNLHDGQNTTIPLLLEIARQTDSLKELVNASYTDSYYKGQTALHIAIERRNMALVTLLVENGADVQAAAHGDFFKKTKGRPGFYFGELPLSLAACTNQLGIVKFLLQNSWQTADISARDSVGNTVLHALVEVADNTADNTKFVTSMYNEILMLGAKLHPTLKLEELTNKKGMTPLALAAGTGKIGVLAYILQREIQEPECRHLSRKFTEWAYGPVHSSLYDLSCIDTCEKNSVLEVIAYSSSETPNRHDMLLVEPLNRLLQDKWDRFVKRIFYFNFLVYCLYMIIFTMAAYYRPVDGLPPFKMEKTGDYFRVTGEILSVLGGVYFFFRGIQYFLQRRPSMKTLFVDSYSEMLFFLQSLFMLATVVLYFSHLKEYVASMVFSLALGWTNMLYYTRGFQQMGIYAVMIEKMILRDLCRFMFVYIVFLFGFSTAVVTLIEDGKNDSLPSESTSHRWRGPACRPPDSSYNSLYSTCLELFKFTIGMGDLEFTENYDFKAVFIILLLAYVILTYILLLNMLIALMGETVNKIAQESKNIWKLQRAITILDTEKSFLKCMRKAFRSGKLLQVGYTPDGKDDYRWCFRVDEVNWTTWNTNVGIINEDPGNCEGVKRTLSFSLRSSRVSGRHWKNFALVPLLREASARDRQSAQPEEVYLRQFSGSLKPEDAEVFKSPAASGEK
Sequence of Thyrotropin-releasing hormone receptor (Homo sapiens) (P34981 whole entry, looked up): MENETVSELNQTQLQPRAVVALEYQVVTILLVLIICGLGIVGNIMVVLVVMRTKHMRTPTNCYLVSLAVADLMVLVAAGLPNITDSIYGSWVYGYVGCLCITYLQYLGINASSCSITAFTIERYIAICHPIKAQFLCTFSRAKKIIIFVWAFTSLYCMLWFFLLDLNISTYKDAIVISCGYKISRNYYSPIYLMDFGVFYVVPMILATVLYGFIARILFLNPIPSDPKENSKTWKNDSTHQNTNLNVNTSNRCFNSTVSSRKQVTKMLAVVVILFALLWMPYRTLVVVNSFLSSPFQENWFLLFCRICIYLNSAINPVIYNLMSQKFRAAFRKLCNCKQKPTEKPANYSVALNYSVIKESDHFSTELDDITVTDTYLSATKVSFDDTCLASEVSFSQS

For `CC[C@H](C)C(=O)O[C@H]1CCC=C2C=C[C@H](C)[C@H](CC[C@@H]3C[C@H](O)CC(=O)O3)C21` (some centres undefined), the Potency entry in [1], in [3], in test [4], in test [5], in test [6] and in [7] was “inactive” each time. For the same molecule, the Potency result in test [8], in test [11], in [12], in test [13] and in [17] was “inactive” throughout. In addition, the molecule was classed as inactive in test [2], in test [9], in test [10], in test [14] and in test [16]. For the same molecule, in test [15], the activation was -5%.

Take `CCc1ccccc1NC1c2ccccc2C(=O)N1Cc1ccco1` (centres undefined): in test [18], the activity change, negative = inhibition was -4.2% [at 30.8 µM].

As to `CC(=O)SC1CC2=CC(=O)CC[C@]2(C)C2CC[C@@]3(C)[C@@H](CC[C@@]34CCC(=O)O4)C12` (some centres undefined), the Potency result in [1], in test [3], in test [12], in test [13] and in [17] was “inactive” in each case. Also, the result in [2], in test [9], in test [10], in test [21], in test [14] and in test [16] was inactive. In addition, the Potency was 11.2 µM (active) in [19], 7.94 µM (active) in test [4] and 7.08 µM (active) in test [20]. For the same molecule, in test [15], the activation is 1.19%.

Take `CC(=O)O[C@]1(C(C)=O)CC[C@H]2C3C=C(Cl)C4=CC(=O)[C@@H]5C[C@H]5[C@]4(C)C3CC[C@@]21C` (some centres undefined): the Potency result in [1], in test [3], in test [11], in [13] and in test [17] was “inactive” in each case. Further, the Potency in [19] is 12.6 µM (active); in test [4], 10 µM (active); in [5], 8.91 µM (active); in test [6], 14.1 µM (active); in [20], 8.91 µM (active); in test [8], 12.6 µM (active). The Potency in test [12] is 9.28 µM (active). Further, the result in [10], in test [21], in [14] and in test [16] was inactive.
